Shown are actives, neighbours in structure and some others; about 3% of the full set was active somewhere.
Mcl1-Bid inh = Mcl-1/Bid binding inhibitors, primary screen, biochemical, TR-FRET, 1536-well | Induced myeloid leukemia cell differentiation protein Mcl-1 (Homo sapiens), Q07820 | TR-FRET Mcl-1/Bid-Dy647 peptide binding | inhibition, % at 21.7 µM | actives 0.97% (n = 220,000);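 active = compounds that cut the binding signal by more than half at the single screening dose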;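 also: His-tagged Mcl-1 with europium anti-His antibody binding Bid BH3 peptide; 0% = Mcl-1 plus peptide wells and 100% = peptide-only wells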
Target sequence (Q07820 whole entry, looked up): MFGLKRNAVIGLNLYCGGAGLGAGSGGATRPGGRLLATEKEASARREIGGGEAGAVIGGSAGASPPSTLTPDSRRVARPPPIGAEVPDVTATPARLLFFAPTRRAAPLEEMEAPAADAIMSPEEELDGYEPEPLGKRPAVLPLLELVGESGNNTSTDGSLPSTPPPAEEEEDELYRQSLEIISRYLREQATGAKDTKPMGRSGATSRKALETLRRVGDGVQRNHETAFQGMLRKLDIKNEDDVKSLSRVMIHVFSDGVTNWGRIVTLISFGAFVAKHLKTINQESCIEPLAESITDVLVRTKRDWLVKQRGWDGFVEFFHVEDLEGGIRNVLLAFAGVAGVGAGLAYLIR
Mcl1 Noxa PPI = Mcl-1/Noxa binding inhibitors, primary screen, biochemical, TR-FRET, 1536-well. inhibition, % at 21.7 µM. actives 1.5% (n = 220,000). TR-FRET Mcl-1/Noxa peptide binding, 2 h. Induced myeloid leukemia cell differentiation protein Mcl-1 (Homo sapiens), Q07820;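 active = compounds that cut the protein-peptide binding signal by more than 50% relative to plate controls in a single-dose test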;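 also: His-tagged Mcl-1 with rhodamine Noxa BH3 peptide and terbium anti-His antibody; 0% = Mcl-1 plus Noxa peptide wells and 100% = peptide-only wells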
Arbovirus inh = antivirals against arbovirus infection, primary screen, cell-based, full library, 10K replicate subset. actives 0.37% (n = 200,000). AID 1251, 2008. arbovirus infection cell-based antiviral screen. inhibition, % at 10 µM; in the data active = inhibition above about 30%
Bim-Mcl-1 = inhibitors of Bim peptide binding to Mcl-1, primary screen, biochemical, bead-based flow cytometry, multiplex | actives 0.1% (n = 190,000) | AID 1009, 2008 | Bim peptide-Mcl-1 binding | inhibition, % at 10 µM; in the data active = inhibition above about 40%;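 also: 0% = no compound tracer wells and 100% = peptide blocker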
14-3-3 Bad PPI = inhibitors of 14-3-3 zeta/Bad binding, primary screen, biochemical, TR-FRET, bovine 14-3-3 zeta | 14-3-3 protein zeta/delta (Bos taurus), P63103 | TR-FRET 14-3-3zeta/Dy647-pBad peptide displacement, 1 h | inhibition, % at 21.7 µM | actives 0.71% (n = 220,000);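 active = inhibition above about 70%, limit read from the data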;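 also: 0% = full 14-3-3 plus peptide FRET controls and 100% = background without 14-3-3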
An asterisk follows results filed as active; nt = not tested or not shown.

SMILES	Mcl1-Bid inh	Mcl1 Noxa PPI	Arbovirus inh	Bim-Mcl-1	14-3-3 Bad PPI
COc1cc(C(=O)Nc2ccc(N(C)C)cc2)cc(OC)c1OC	-100	78*	-11	2	1
CSc1ccccc1NC(=O)c1cc(-c2cccnc2)nc2ccc(Br)cc12	64*	49	0	0	89*
CN1CC(=O)N2[C@H](c3ccc4c(c3)OCO4)c3[nH]c4ccccc4c3C[C@@H]2C1=O	-8	4	20	0	12
CC(C)CCn1cnc2c(oc3nc4c(cc32)CCCC4)c1=O	-12	4	nt	nt	-8
O=C(C1=C[C@@H](c2csc3ccccc23)C[C@@H](OCc2ccc(CO)cc2)O1)N1CCN(Cc2ccc3c(c2)OCO3)CC1	97*	-12	-4	0	-1
COc1cccc2c3c(c(=O)[nH]c12)CCC(C)(C)O3	-3	1	-2	1	-4
CCN1CCCc2cc(CN(CCN3CCOCC3)C(=S)Nc3ccccc3C)ccc21	-99	72*	-5	-1	-6
O=C(Nc1ccc2cn[nH]c2c1)c1c(Cl)cccc1Cl	2	-3	-4	-7	5
CC1=C2C(CCS2(=O)=O)CC2(C1)C(=O)OC(C)(C)OC2=O (centres undefined)	-11	24	9	66*	-6
Cc1cccn2cc(COc3cccc([N+](=O)[O-])c3)nc12	4	-4	-1	1	-13
O=C(Nc1cccnc1)c1ccc(C(=O)Nc2cccnc2)cc1	-1	0	-2	-7	-4
CCS(=O)(=O)c1ccc(S(=O)(=O)CC)s1	70*	-7	-5	0	13
Clc1ccc(-c2noc(CN3CCN(c4ccccc4)CC3)n2)cc1	-17	-13	7	-3	-9
CCOC(=O)c1cc(CC)sc1NC(=O)c1cc(OC)c(OC)c(OC)c1	3	-6	4	0	-6
CN1CCN(NC(=O)c2cccc(Br)c2)CC1	-16	18	2	0	-8
O=S(=O)(c1ccccc1)N1CCC2(CC1)OCCO2	-11	19	3	0	4
COc1ccccc1/C=C/C=N/n1c(-c2ccc(C)cc2)n[nH]c1=S	-30	12	-1	0	5
Cc1cc(=O)oc2cc(OC(C)C(=O)N3CCOCC3)ccc12 (centres undefined)	0	-5	1	-1	-4
O=C(NCc1ccccn1)c1ccc([N+](=O)[O-])cc1	-2	-4	-4	-5	1
CC1CCCN(C(=O)c2cccc(S(=O)(=O)Nc3cc(C(F)(F)F)ccc3Cl)c2)C1 (centres undefined)	27	13	42*	17	90*
O=C(O)c1cccc(-n2cccc2/C=C2\NC(=O)N(Cc3ccc(F)cc3)C2=O)c1	-54	12	16	-2	40
NCCCC[C@@H]1NC(=O)[C@H](CCC(=O)O)NC(=O)c2cc([N+](=O)[O-])cc(I)c2OCC[C@@H](C(N)=O)NC1=O	7	-17	6	0	2
Brc1c(NC2=NCCN2)ccc2nccnc12	2	59*	2	0	0
Cc1ccc(C#N)c(SCC(=O)Nc2nccs2)n1	-32	-1	-11	2	-5
O=C(NC1CCS(=O)(=O)C1)C12CC3CC(CC(C3)C1)C2 (centres undefined)	7	-10	-22	-1	8
SMILES	Mcl1-Bid inh	Mcl1 Noxa PPI	Arbovirus inh	Bim-Mcl-1	14-3-3 Bad PPI
CCOC(=O)c1cn(CC)c2ccc(S(=O)(=O)N3CC(C)CC(C)C3)cc2c1=O (centres undefined)	54*	8	-2	0	22
Cc1ccc(-c2csc(NC(=O)c3cccc(S(=O)(=O)N4CCN(C)CC4)c3)n2)cc1	-29	-26	35*	0	-16
NC(=S)n1[nH]c(-c2ccc([N+](=O)[O-])cc2)c(N=Nc2cccc([N+](=O)[O-])c2)c1=O	82*	85*	-4	1	91*
CCOc1cccc2cc(-c3cn4cc(C)ccc4n3)c(=O)oc12	80*	12	-16	0	55
O=C(CN1CCN(C2CCCCC2)CC1)Nc1ccccc1-c1ccccc1	44	8	-4	0	83*
COc1ccc(NC(=O)c2cc(C3CC3)on2)c(OC)c1	85*	-5	-1	-3	5
COc1ccc(C(=O)N(Cc2ccccc2)Cc2cc3cc4c(cc3[nH]c2=O)OCCO4)cc1	95*	4	-23	0	3
Cc1[nH]c2ccccc2c1C(c1ccccn1)N1CCC(C(N)=O)CC1 (centres undefined)	17	57*	-22	-1	4
COc1ccc(CCNC(=O)CN(c2ccc(OC)c(OC)c2)S(C)(=O)=O)cc1	-19	75*	-4	-4	-2
COc1ccc(-c2nc3ccccc3c(=O)n2CCOc2cccc(C)c2C)cc1	95*	11	15	-4	0
Cn1c(N)c(Sc2ccc(F)cc2)c(=O)n(C)c1=O	-11	-7	9	-5	-15
CCN(CC)C(=O)CSc1nc2ccc(NC(=O)CSc3nnc(N)s3)cc2s1	-55	44	2	-3	-19
Cc1ccc(N2C(=O)c3cccc4c(N)ccc(c34)C2=O)c2cccnc12	-59	-16	nt	nt	3
Cc1ccc2nc(NC(=O)COC(=O)c3ccccn3)sc2c1	5	11	7	-1	3
CCCc1cc(C(=O)N2CCN(c3ccccc3C)CC2)cs1	-23	5	-6	0	-3
O=C(NC(=S)Nc1ccc2oc(-c3ccncc3)nc2c1)c1ccccc1F	24	12	-2	-8	73*
COc1ccc(NS(=O)(=O)c2cccc(NC(=O)CCC(=O)c3ccc(Cl)cc3)c2)cc1	96*	-8	-5	-1	1
O=S(=O)(O)c1nc2ccccc2n1Cc1ccccc1	0	-1	5	4	71*
COc1ccccc1OCCCCN1CCN(c2ccccc2OC)CC1	13	-4	-3	-3	81*
COCCn1nnnc1CN(Cc1ccco1)Cc1cc2cc3c(cc2[nH]c1=O)OCO3	-1	-11	13	43*	5
O=C1COc2ccc(C(=O)/C=C/c3ccccc3)cc2N1	-5	8	13	-5	0
O=c1oc2cc([N+](=O)[O-])ccc2nc1/C=C(O)/C=C/c1ccccc1	-75	72*	nt	nt	2

Screening data (PubChem BioAssay)
